# Whole data set: some 5,400 compounds, median “IFI” near 2, cut for the highest 2% near 22. Only a selection was taken, and the highest values are over-represented in it overall.
# Assay: NOVARTIS: Inhibition Frequency Index (IFI) - the number of HTS assays where a compound showed > 50% inhibition/induction, expressed as a percentage of the number of assays in which the compound was tested.
# Format: functional
row,Structure (SMILES),IFI [%]
1,CCC(C)N1CCN(Cc2cccc(OC)c2OC)CC1 (stereo not given),3.17
2,COc1ccc2c(c1)CC1c3c(cc4c(c3-2)OCO4)CCN1C (stereo not given),25
3,Cc1ccc(CN2C3CCCC2CC(NC(=O)Nc2cccc(F)c2)C3)cc1 (stereo not given),1.32
4,c1ccc(CCNC2CCN(Cc3ccccc3)CC2)cc1,0
5,C[C@@H]1C[C@@H]([C@H](O)CC2CC(=O)NC(=O)C2)C(=O)[C@@H](C)C1,19.7
6,CCCCCc1cc(O)c2c3c(c(=O)oc2c1)CN(C)CC3,2.29
7,C/C(=C\c1csc(C)n1)[C@@H]1C[C@@H]2O[C@@H]2CCC[C@H](C)C(O)[C@@H](C)C(=O)C(C)(C)[C@@H](O)CC(=O)O1 (stereo not given in full),6.9
8,CCCCCCCc1cc(O)c2c3c(c(=O)oc2c1)CCC(C)C3 (stereo not given),0
9,COc1ccccc1-n1c(/C=C/c2cc(Br)ccc2O)nc2ccccc2c1=O,8.06
10,C[C@@H]1C[C@H]2CC[C@H](O2)[C@H](C)C(=O)O[C@@H](C)C[C@@H]2CC[C@@H](O2)[C@@H](C)C(=O)O[C@H](C)C[C@H]2CC[C@@H](O2)[C@H](C)C(=O)O[C@@H](C)C[C@@H]2CC[C@@H](O2)[C@@H](C)C(=O)O1,12.5
11,Cc1nc2ccccc2c(=O)n1-c1ccc([N+](=O)[O-])cc1,0
12,C=C1[C@@H](C)[C@H]2[C@H](Cc3ccccc3)NC(=O)[C@]23C(OC(C)=O)C=C[C@@](C)(O)C(=O)[C@@H](C)CC=C[C@H]3[C@@H]1O (stereo not given in full),6.9
13,CCOC(=O)CN(N=O)C1=C(N2CC2)C(=O)c2ccccc2C1=O,30.8
14,CCCN[P+](CC(C)C)(NCCC)NCCC,10.9
15,CC1=C[C@H]2O[C@@H]3C[C@H]4OC(=O)C=CC=C[C@H]([C@@H](C)O)OCC[C@@H](C)[C@H](O)C(=O)OC[C@@]2(CC1)[C@]4(C)[C@@]31CO1,24.5
16,CC[C@@H]1CN2CC[C@H]1C[C@H]2[C@H](O)c1ccnc2ccc(OC)cc12,1.32
17,CCOc1ccc2nccc([C@@H](O)[C@@H]3C[C@@H]4CCN3C[C@@H]4CC)c2c1,3.82
18,Cc1nc2c(=O)n(C)c(=O)nc-2n(C)n1,25
19,Oc1ccccc1C=Nc1ccccc1[Te]c1ccccc1N=Cc1ccccc1O,8.21
20,CC1=CC(=O)OC[C@]23CCC(C)=C[C@H]2O[C@@H]2C[C@@H](OC(=O)C=CC=CC(=O)OCC1)[C@@]3(C)[C@]21CO1,22.6
21,CN1CCc2cc3c(c4c2C1Cc1ccccc1-4)OCO3 (stereo not given),6.17
22,OCCC1CN(Cc2cccc(Cl)c2)CCN1Cc1ccccc1 (stereo not given),7.69

row,Structure (SMILES),IFI [%]
1,O=C1c2ccccc2-c2nc3nnnn3nc21,42.9
2,CC1CC2CCC(O2)C(C)C(=O)O[C@H](C)CC2CCC(O2)C(C)C(=O)OC(C)CC2CCC(O2)C(C)C(=O)O[C@H](C)CC2CCC(O2)C(C)C(=O)O1 (stereo not given in full),19.2
3,Cc1ccc(O)c(C(=O)c2c[nH]c(-c3nc4ccccc4[nH]3)c2)c1,0
4,CC[C@H]1CN2CC[C@H]1C[C@H]2[C@H](O)c1ccnc2ccccc12,5.17
5,CC[C@H]1CN2CCc3cc(OC)c(OC)cc3[C@@H]2C[C@@H]1C[C@H]1NCCc2cc(O)c(OC)cc21,32.3
6,CCCCCCCCCCCCn1ccc(=N)cc1,15.4
7,CC[C@H]1CN2CC[C@@H]1C[C@@H]2[C@@H](O)c1ccnc2ccc(OC)cc12,2.16
8,CC(C)[C@@]1(NC(=O)[C@@H]2C[C@@H]3c4cccc5[nH]cc(c45)C[C@H]3N(C)C2)O[C@@]2(O)[C@@H]3CCCN3C(=O)[C@H](CC3CCCCC3)N2C1=O,9.52
9,OC1(c2ccc(Br)cc2)CCN(C2CCN(CCc3ccccc3)CC2)CC1,4.1
10,CCn1nc(/C=C/c2ccccc2)nc2c(=O)n(C)c(=O)nc1-2,16.7
11,C/C=C1/C[C@H]2[C@@H](OC)Nc3cc(O)c(OC)cc3C(=O)N2C1,28.6
12,CN1C[C@@H](CSc2ccccn2)C=C2c3cccc4[nH]cc(c34)C[C@H]21,4.88
13,CC1=CC(=O)OC[C@]23C[C@H](O)C(C)=C[C@H]2O[C@@H]2C[C@@H](OC(=O)C=CC=CC(=O)OCC1)[C@@]3(C)[C@]21CO1,22.6
14,COc1cc2c(cc1O)CC[n+]1cc3c(OC)c(OC)ccc3cc1-2,0
15,CNC1CC2OC(C)(C1OC)n1c3ccccc3c3c4c(c5c6ccccc6n2c5c31)C(=O)NC4O (stereo not given),28.6
16,C=CC1CN2CCC1C(C(O)c1ccnc3ccc(OC)cc13)C2 (stereo not given),2.29
17,C=CC12CCN(CC1)C(C(O)c1ccnc3ccc(OC)cc13)C2 (stereo not given),0
18,C[n+]1c2n(c3ccccc31)N=C(c1ccccc1)C[Se]2,3.7
19,CN1CCN(c2nc(Cl)nc3[nH]cnc23)CC1,0.699
20,COc1cc2c3cc1Oc1c(OC)c(OC)cc4c1C(Cc1ccc(O)c(c1)Oc1ccc(cc1)CC3N(C)CC2)N(C)CC4 (stereo not given),7.14
21,CCCC[C@@H](C)C(O)[C@H]1C(=O)N[C@@H](CC)C(=O)N(C)CC(=O)N(C)[C@@H](CC(C)C)C(=O)N[C@@H](C(C)C)C(=O)N(C)[C@@H](CC(C)C)C(=O)N[C@@H](C)C(=O)N[C@@H](C)C(=O)N(C)[C@@H](CC(C)C)C(=O)N(C)[C@@H](CC(C)C)C(=O)N(C)[C@@H](C(C)C)C(=O)N1C (stereo not given in full),3.45
22,CCC(C)(O)C(=O)O[C@H]1C(=O)OC2CC3C(C)=C[C@H](O)[C@@H](O)[C@]3(C)C3C24CO[C@]3(O)[C@H](O)[C@H](C)C14 (stereo not given in full),7.69

row,Structure (SMILES),IFI [%]
1,COc1ccccc1N1CCN(Cc2cc(C)c(C)cc2O)CC1,2.94
2,CC[C@H]1CN2CCc3cc(OC)c(OC)cc3[C@@H]2C[C@@H]1C[C@H]1NCCc2cc(OC)c(OC)cc21,23.8
3,CC(=O)N(C1=C(N(C)C)C(=O)c2ccccc2C1=O)c1cccc(Cl)c1,7.14
4,Cn1ccnc1C(=O)NNc1ncc(C(F)(F)F)cc1Cl,13.3
5,CC(=O)N(C1=C(N(C)C)C(=O)c2ccccc2C1=O)c1cccc(F)c1,15.4
6,CCC1CN2CCc3cc(OC)c(OC)cc3C2CC1CC1NCCc2cc(OC)c(OC)cc21 (stereo not given),33.3
7,O[C@@]1(c2cc3ccccc3s2)CN2CCC1CC2,1.63
8,COC(=O)[C@]1(C)CC[C@]2(C)CC[C@]3(C)C4=CC=C5C(=CC(=O)C(O)=C5C)[C@]4(C)CC[C@@]3(C)[C@@H]2C1,21.4
9,CCN(CC)S(=O)(=O)c1ccc(C(=O)c2c(C)c(C(=O)C(F)(F)F)c3ccccn23)cc1,3.12
10,NC(=O)Oc1ccc(Cc2ccccc2)cc1,0
11,CCC(=O)OC(C(C)C(=O)O)C(C)C1OC2(CCC(C)(C3CCC(C)(C4OC(C5OC(O)(CO)C(C)CC5C)CC4C)O3)O2)CC(O)C1C (stereo not given),8.62
12,C=CC1CN2CCC1CC2[C@@H](OC(=O)c1ccc(C(C)(C)C)cc1)c1ccnc2ccc(OC)cc12 (stereo not given in full),0
13,C[C@H]1C[C@H](C)C(=O)[C@@H]([C@@H](O)CC2CC(=O)NC(=O)C2)C1,23.9
14,C=CC1CN2CCC1CC2C(OC(=O)C1CC1)c1ccnc2ccccc12 (stereo not given),0
15,CO/C(=C\C(N)=O)C(C)C(/C=C/c1csc(-c2csc(C(C)/C=C/C=C/C(C)C)n2)n1)OC (stereo not given),11.5
16,C=C[C@H]1CN2CC[C@H]1C[C@H]2[C@H](OC(=O)CCCC)c1ccnc2ccccc12,4.59
17,CC[C@@]1(O)C[C@H](O[C@@H]2CC(N(C)C)[C@@H](O[C@@H]3C[C@@H](O)[C@@H](O[C@@H]4CCC(=O)[C@@H](C)O4)C(C)O3)[C@@H](C)O2)c2c(cc3c(c2O)C(=O)c2c(O)ccc(O)c2C3=O)[C@H]1C(=O)OC (stereo not given in full),21.4
18,CNCC(O)c1ccc(Cl)c(Cl)c1 (stereo not given),0
19,COC1=CC(C)=C[C@@H](C)[C@@H](O)[C@H](C)CC(C)=CC=C[C@H](OC)[C@@H](C(C)C(O)[C@H](C)[C@@]2(O)C[C@@H](O)[C@H](C)[C@@H](C(C)C)O2)OC1=O (stereo not given in full),19.6
20,O=C1Cc2ccccc2C(=C2CCNCC2)c2ccsc21,0
21,CCN1CCC(N2CCC(n3c(Cc4ccccc4OC)nc4cc(F)ccc43)CC2)CC1,1.7
22,C=C[C@H]1CN2CC[C@H]1C[C@H]2[C@H](OC(=O)c1cccc([N+](=O)[O-])c1)c1ccnc2ccccc12,0.926

row,Structure (SMILES),IFI [%]
1,Cc1nc(Oc2ccc3ccc(=O)oc3c2)c2c3c(sc2n1)CCCCC3,0
2,O=C(CCl)Nc1ccc(Cl)cc1,3.54
3,CCOC(=O)c1ccc2nc(C)cc(Nc3ccc(N4CCCCC4)cc3)c2c1,1.12
4,CCOC(=O)c1c(S(=O)(=O)Nc2ccc(C(C)(C)C)cc2)c(-c2ccccc2)n(-c2ccccc2)c1C,3.09
5,CS/C(Cl)=C(/NC(C)=O)[P+](c1ccccc1)(c1ccccc1)c1ccccc1,5.34
6,COc1ccc(NC2=C(N3CCCCC3)C(=O)c3ccccc3C2=O)cc1,18.7
7,CC(=O)N(C1=C(N(C)C)C(=O)c2ccccc2C1=O)c1ccc(F)c(F)c1,23.1
8,C=CC1(O)CN2CCC1CC2[C@@H](O)c1ccnc2ccc(OC)cc12 (stereo not given in full),3.57
9,CC=C[C@H]1O[C@@](O)([C@@H](C)C(O)C(C)[C@H]2OC(=O)C(OC)=CC(C)=C[C@@H](C)[C@H](O)C(CC)[C@@H](O)[C@H](C)CC(C)=CC=C[C@@H]2OC)C[C@@H](O[C@H]2C[C@@H](O)[C@H](OC(N)=O)[C@@H](C)O2)[C@@H]1C (stereo not given in full),17.5
10,CC1CC(C)CC(C)C(O)C(C#N)=CC=CCC(C2CCCC2C(=O)O)OC(=O)CC(O)C(C)C1 (stereo not given),25.8
11,CC(=O)N(C1=C(N(C)C)C(=O)c2ccccc2C1=O)c1ccc(Cl)cc1,0
12,OC1(c2ccc(Cl)c(C(F)(F)F)c2)CCN(CCOC2c3ccccc3CSc3ccc(Cl)cc32)CC1 (stereo not given),2.38
13,CCc1cc2c(cc1-c1csc(NC(=N)N)n1)C(C)(C)CCC2(C)C,5.16
14,CC(Cc1ccccc1)NCc1ccccc1O (stereo not given),3.12
15,CC(C)N1CC=C(c2c[nH]c3ccccc23)CC1,0
16,COc1ccc(C[C@H]2NC[C@H](O)[C@H]2OC(C)=O)cc1,33.6
17,CC[C@H]1CN2CCc3cc(OC)c(OC)cc3[C@@H]2C[C@@H]1C[C@@H]1NCCc2cc(OC)c(OC)cc21,37
18,COc1cc2c(O[C@@H]3O[C@H](CO)[C@@H](O)[C@H](O)[C@H]3O)c3c(c(-c4ccc5c(c4)OCO5)c2cc1OC)C(=O)OC3,12.4
19,Cc1cc(N(C)C)cc(C)[n+]1OC(=O)N(c1ccccc1)c1ccccc1,16.7

# Source: ChEMBL document CHEMBL1156829
